The test concerns T1, PCTK2.
T1 construct: gene CDK17
Conditions: concentration: 1 μM, replicates: in singlicate; n = 1.
For the compound `FC(F)(F)c1ccc(/C=C/c2cncnc2Nc2ccc3[nH]c(Cc4ccccc4)nc3c2)cc1` [GW709199], the “%Inh” value worked out at 0%. Then `COc1ccc(Nc2nccc(NCCNC(=O)c3cc4ccccc4s3)n2)cc1` [GSK1379896], with 0%; and `Cl.Cl.NCC(NCc1ccc(-c2ccnc3[nH]ccc23)s1)c1ccccc1` (centres unmarked) [GSK1321565], with 0%; and `O=C(Nc1cccc(-c2nn3ncccc3c2-c2ccnc(Nc3ccccc3)n2)c1)c1c(F)cccc1F` [GSK198271], with 0%. For `Cn1cc(-c2ccc3c(c2)CCN3C(=O)Cc2cccc(F)c2)c2c(N)ncnc21` [GSK2603358], the “%Inh” value is 0%.

With `Nc1ncc(-c2cccnc2)c2scc(-c3ccc4c(c3)CCN4C(=O)Cc3ccccc3)c12` [GSK683281], the “%Inh” value is 8%.

Consider `COC(=O)Nc1nc2cc(Oc3ccc(NC(=O)Nc4cc(C(F)(F)F)ccc4F)cn3)ccc2[nH]1.Cl.Cl` [GW681170], for which the “%Inh” value is on record as 16%. Then `CCn1c(-c2nonc2N)nc2c(C#CC(C)(C)O)nc(OC[C@H](N)c3ccccc3)cc21` [GSK943949], with 0%.

Turning to `COc1ccc(Nc2nccc(N3CCC(NC(=O)Nc4cccc(OC)c4)C3)n2)cc1` (centres unmarked) [GSK1379742], the “%Inh” value turned out to be 0%. Then `O=C(Nc1cccc(Oc2ccc3nc(NC(=O)C4CC4)cn3n2)c1)c1ccccc1C(F)(F)F`, with 0%; and `Fc1ccc(-c2ncn(C3CCNCC3)c2-c2ccnc(Oc3ccc(-c4ccccc4)cc3)n2)cc1` [SB-245391], with 1%.

For the compound `CC(=O)Nc1nc2cnc(Nc3cc(NC(=O)c4cccc(C5(C#N)CC5)c4Cl)ccc3C)nc2s1`, the “%Inh” value is given as 9%. With `Clc1ccc(-c2nn3ncccc3c2-c2ccnc(Nc3ccc4c(c3)OCCO4)n2)cc1` [GW829116], the “%Inh” value was 0%. Then `O=C(Nc1ccccc1F)NC1CCN(c2ccnc(Nc3ccc(F)cc3)n2)CC1` [GSK1379800], with 0%; and `c1ccc(-c2cnc3nccnn23)cc1` [AH20685], with 0%; and `COc1cc2c(cc1OCCN1CCNCC1)ncc1c3ccc(C#N)cc3[nH]c21`, with 9%. Then `COc1cccc(C2=C(Nc3ccc(Cl)c(C(=O)O)c3)C(=O)NC2=O)c1` [SB-390769], with 0%; and `O=C(O)C(F)(F)F.O=C(O)C(F)(F)F.O=c1[nH]ccc2nc(N[C@@H]3CCCNC3)nc(Nc3ccc(S(=O)(=O)N4CCOCC4)cc3)c12` [GSK2177277], with 98.3%; and `COc1cccc(NC(=O)NC2CCN(c3ccnc(Nc4cc(OC)c(OC)c(OC)c4)n3)C2)c1` (centres unmarked) [GSK1379763], with 25%. As for `O=c1[nH]cc(-c2ccc(N3CCOCC3)cc2)c2sc(-c3cn[nH]c3)cc12` [GSK2276055], the figure is 28%; as for `Nc1ncc(-c2ccc3nccc(-c4ccncc4)c3c2)cc1S(=O)(=O)N1CCOCC1` [GSK1627798], 21%; as for `Cl.c1ccc(-c2ccc3c(Nc4ccc5[nH]ncc5c4)ccnc3c2)nc1` [GW440137], 14%. On to `Cc1ccc(C)c(NC(=O)NC2CCN(c3ccnc(Nc4ccc(F)cc4)n3)C2)c1` (centres unmarked) [GSK1379720], for which the “%Inh” value was found to be 0%.

Consider `Cl.Cl.NCC(NC(=O)c1cc(-c2ccccc2)c(-c2ccnc3[nH]ccc23)s1)c1ccccc1` (centres unmarked) [GSK1321561], for which the “%Inh” value is reported as 0%. Then `Cc1occc1-c1ncc(OC[C@@H](N)Cc2c[nH]c3ccccc23)cc1-c1ccc2[nH]nc(C)c2c1.O=C(O)C(F)(F)F` [GSK682037], with 0%.

Take `CN(c1ccc(NC(=O)Nc2cc(C(F)(F)F)ccc2F)cc1)c1ccnc(Nc2ccc(S(N)(=O)=O)cc2)n1` [GW809893]: the “%Inh” value turned out to be 97.9%. For `CC(C)c1nc(-c2cccc(NS(=O)(=O)c3c(F)cccc3F)c2F)c(-c2ccnc(Nc3ccc(N4CCOCC4)nc3)n2)s1` [GSK2008607], the “%Inh” value came to 100%. For the compound `Cc1cccc(Nc2nc(N[C@H]3CCNC3)ncc2C(N)=O)c1.Cl` [GSK2197149], the “%Inh” value came out at 7%. Then `COc1cccc(C(=O)Nc2cccc(Oc3ccc4nc(NC(=O)C5CC5)cn4n3)c2)c1`, with 0%; and `Cl.c1ccc(-c2ccc3c(Nc4ccc5[nH]ccc5c4)ccnc3c2)nc1` [GW440138], with 6%. As for `CC(=O)N1CCN(c2ccc(Nc3nccc(-c4sc(C(C)C)nc4-c4cccc(NS(=O)(=O)c5cccc(Cl)c5)c4)n3)cn2)CC1` [GSK1660437], the figure is 99.9%; as for `CCn1c(-c2nonc2N)nc2c(C#CC(C)(C)O)ncc(OCCCCN)c21.O=C(O)C(F)(F)F.O=C(O)C(F)(F)F` [GSK507274], 0%.

Source of the values: article PMC5540273 (PLoS ONE, 2017).
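Note: KINOMEscan kinase panel screen.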
